According to ChEMBL document CHEMBL1201862, “PubChem BioAssay data set” (2004):
The whole screen tested about 42,000 sequences, of which about 2,900 (6.9%) were called active. No stated cut-off is given here; in the data, active = GI50 up to about 1.1 µM and inactive = higher. The sample as a whole holds a higher share of actives than the screen did. Entries with a potency or affinity are not part of this list.

Tested on: T47D

Substance	GI50
[Bis(aminomethyl)tetramethylenesilane]dichloropaltinum(II), CHEMBL2146205	5 µM
[Bis(aminomethyl)pentamethylenesilane]dichloropaltinum(II), CHEMBL2146202	1.34 µM
[Bis(aminomethyl)dimethylsilane]tetrachloroplatinum(IV), CHEMBL2146190	14.6 µM
[Bis(aminomethyl)tetramethylenesilane]tetrachloropaltinum(IV), CHEMBL2146189	0.184 µM
[Bis(aminomethyl)pentamethylenesilane]tetrachloropaltinum(IV), CHEMBL2146204	2.18 µM
CISPLATIN, CHEMBL11359	14 µM
